# In PMC5540273 (PLoS ONE, 2017):
# Legend:
# Conditions in all cases: concentration: 1 μM,replicates: in singlicate; n = 1
# DCAMKL2 = tested on: T1, DCAMKL2
# T1 construct: gene DCLK2
# DCAMKL3 = tested on: T2, DCAMKL3
# T2 construct: gene DCLK3
# DDR1 = tested on: DDR1
# DDR2 = tested on: DDR2
# DLK = tested on: T3, DLK
# T3 construct: gene MAP3K12
# DMPK2 = tested on: T4, DMPK2
# T4 construct: gene CDC42BPG
# DMPK = tested on: DMPK
# DRAK1 = tested on: T5, DRAK1
# T5 construct: gene STK17A
# DRAK2 = tested on: T6, DRAK2
# T6 construct: gene STK17B
# DYRK1A = tested on: DYRK1A
# DYRK1B = tested on: DYRK1B
# DYRK2 = tested on: DYRK2
# EGFR = tested on: EGFR
# EIF2AK1 = tested on: EIF2AK1
# EPHA1 = tested on: EPHA1
# EPHA2 = tested on: EPHA2
# EPHA3 = tested on: EPHA3
# EPHA4 = tested on: EPHA4
# EPHA5 = tested on: EPHA5
# EPHA6 = tested on: EPHA6
# 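Note: KINOMEscan kinase panel screen.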
Structure (SMILES),%Inh (DCAMKL2) [%],%Inh (DCAMKL3) [%],%Inh (DDR1) [%],%Inh (DDR2) [%],%Inh (DLK) [%],%Inh (DMPK2) [%],%Inh (DMPK) [%],%Inh (DRAK1) [%],%Inh (DRAK2) [%],%Inh (DYRK1A) [%],%Inh (DYRK1B) [%],%Inh (DYRK2) [%],%Inh (EGFR) [%],%Inh (EIF2AK1) [%],%Inh (EPHA1) [%],%Inh (EPHA2) [%],%Inh (EPHA3) [%],%Inh (EPHA4) [%],%Inh (EPHA5) [%],%Inh (EPHA6) [%]
COc1cccc(C2=C(Nc3cccc(Cl)c3)C(=O)NC2=O)c1 [SB-341556],0,31,16,0,0,0,6,0,0,55,0,2,25,9,18,19,0,23,0,13
CCOC(=O)N1CCC(n2cnc(-c3ccc(F)cc3)c2-c2ccnc(N)n2)CC1 [SB-219952],15,18,83,60,0,39,22,0,0,2,30,21,32,19,9,13,14,9,0,12
CCN1CCN(CCCC(=O)Nc2n[nH]c3nc(-c4ccc(O)cc4)c(Br)cc23)CC1 [SB-731579],18,99.1,38,41,8,0,89,44,0,38,77,74,0,71,0,0,6,0,0,0
Cc1ccc(CC(=O)N2CCc3cc(-c4cn(C)c5ncnc(N)c45)ccc32)cc1 [GSK2634758],0,0,61,44,21,68,15,0,0,0,0,7,27,46,0,2,0,0,0,0
Cn1ccc2ncnc(Oc3ccc(NC(=O)Nc4cccc(C(F)(F)F)c4)c(F)c3)c21,18,17,96.9,100,0,4,0,0,24,0,0,0,12,0,51,94.6,58,85,85,97.7
N#Cc1cccc(C(=O)NC2CCN(c3ccnc(Nc4ccc(F)cc4)n3)C2)c1 (centres unmarked) [GSK1379708],9,9,0,0,35,0,0,0,4,21,0,0,14,0,1,0,0,0,0,2
Cc1ccc2c(-c3ccnc(Nc4ccc(C(F)(F)F)cc4)n3)cnn2n1 [GW819776],0,0,0,4,0,9,0,37,13,37,65,29,0,0,0,0,0,8,1,8
CCn1c(-c2nonc2N)nc2cncc(Br)c21 [SB-738004],2,7,0,39,43,10,0,5,0,98,29,73,15,0,0,41,29,16,0,4
FC(F)(F)c1cc(Br)cc(Nc2nccc(-c3cnn4ncccc34)n2)c1 [GW810578],15,16,0,16,0,20,15,8,36,99.6,98.3,47,16,0,11,0,7,15,26,18
Cc1ccc(C(=O)Nc2ccc(Oc3ccc4nc(NC(=O)C5CC5)cn4c3)c(F)c2)c(=O)n1-c1ccccc1,0,0,98.2,100,35,0,0,0,1,0,39,0,0,0,91.8,98.5,49,90.1,45,95.4
